Experimental data from PubChem BioAssay AID485270 (The Scripps Research Institute Molecular Screening Center, 2010).
In all, about 330,000 compounds went through this assay and about 5,800 (1.8%) were called active. The sample holds actives, similar compounds and a random draw of the others, so the mix is not that of the screen. Values without a mark were called inactive. Rule as the data show it: active = inhibition mostly above about 38% (no sharp cut-off); inactive = mostly below about 40%.

Target: Orexin/Hypocretin receptor type 1 (Homo sapiens) (UniProt O43613)
Assay: antagonists of human orexin 1 receptor (OX1R) (AID 485270);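 also: 0% = agonist challenge alone and 100% = reference antagonist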
Conditions: OX1R-expressing cells, FRET antagonist read-out; at 6.6 µM; active compounds read high

Chain of Orexin/Hypocretin receptor type 1 (Homo sapiens) (O43613 whole entry, looked up): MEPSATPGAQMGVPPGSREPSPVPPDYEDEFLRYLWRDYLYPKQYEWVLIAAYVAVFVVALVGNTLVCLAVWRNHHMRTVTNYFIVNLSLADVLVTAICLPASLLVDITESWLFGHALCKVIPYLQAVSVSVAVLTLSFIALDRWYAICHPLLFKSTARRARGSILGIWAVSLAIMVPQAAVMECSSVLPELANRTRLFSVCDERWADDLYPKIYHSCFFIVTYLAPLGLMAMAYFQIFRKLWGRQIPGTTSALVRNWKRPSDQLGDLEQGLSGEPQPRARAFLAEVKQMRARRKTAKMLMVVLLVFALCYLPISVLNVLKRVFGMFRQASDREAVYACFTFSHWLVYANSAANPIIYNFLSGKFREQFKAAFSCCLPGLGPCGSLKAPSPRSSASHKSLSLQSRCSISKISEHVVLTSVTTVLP

| SMILES | inhibition |
| --- | --- |
| C[C@H](NS(=O)(=O)c1ccc(Cl)cc1)C(=O)OCC(=O)N1CCOCC1 | 1.59% |
| CCOC(=O)CCCCCC(=O)Nc1ccc2c(c1)CC(=O)N([C@@H](C)CO)C[C@H](C)[C@@H](CN(C)Cc1ccccc1)O2 | 0.83% |
| Cc1ccc(C(=O)Nc2ccn(C)n2)cc1 | -1.37% |
| COC(=O)c1sccc1NS(=O)(=O)c1ccc(F)cc1F | -2.44% |
| C=CCn1c(SCC(=O)Nc2nc3ccccc3s2)nnc1-c1ccccc1O | 53% (active) |
| COc1ccc(CCNC(=O)COC(=O)c2ncc(Cl)c(Cl)c2Cl)cc1OC | 9.72% |
| COC(=O)N/N=C/c1c[n+]([O-])c2ccccc2[n+]1[O-] | 101% (active) |
| Cc1ccc(S(=O)(=O)NCC(=O)NNC(=O)c2ccc(Br)cc2)cc1C | 15.8% |
| COc1ccc(Br)cc1CN(C)C(=O)C1CC(=O)N(C2CCCC2)C1 (centres undefined) | 8.23% |
| O=C(CN1CCCC1)N1CCN(c2ccccc2)CC1 | 3.2% |
| O=C(C1CCCO1)N1CCC(c2nc3ccccc3[nH]2)CC1 (centres undefined) | -1.4% |
| O=c1[nH]c(=O)c2nc3ccccc3nc2[nH]1 | 53.3% (active) |
| COc1cc2ccccc2cc1C(=O)Nc1ccncc1 | 17.8% |
| CC(=O)c1ccc2c(c1)OCCOCCOc1ccc(C(C)=O)cc1OCCOCCO2 | 0.66% |
| CCn1c(O)c(N=NC(=O)c2cccc(S(=O)(=O)N3CCCCC3)c2)c2ccccc21 | 11% |
| COc1ccc(N(C)S(=O)(=O)c2cccc3nsnc23)cc1 | 33.6% |
| CN(C(=O)c1cccc(NC(=O)Cc2cccc([N+](=O)[O-])c2)c1)C1CCCCC1 | 10.1% |
| COc1cccc(NC(=O)NCc2ccc(F)cc2)c1 | -5.5% |
| CC(=O)Nc1ccc(S(=O)(=O)N2CCN(c3ccc([N+](=O)[O-])c(NCCN4CCOCC4)c3)CC2)cc1 | 24.8% |
| CCOC(=O)Cc1ncccc1C(=O)Nc1ccc(OC)cc1 | 25.1% |
| CC[C@]1(C(=O)OC)[C@H]2C(=O)N(C)C(=O)[C@H]2[C@H]2CN(C)C(=NCc3ccccc3)N21 | 2.73% |
| Nc1nc(COC(=O)CCC(=O)c2ccc(Cl)cc2)nc(Nc2ccccc2)n1 | 37.4% (active) |
| CCN1/C(=C/c2ccc3ccc(C)cc3[n+]2CC)Sc2ccccc21 | 38.5% |

| SMILES | inhibition |
| --- | --- |
| O=C1OCCN1C(=O)[C@H]1[C@H](c2ccc(Cl)cc2)C(c2cccc(Cl)c2)=NN1c1ccc(Br)cc1 | -1.81% |
| Cc1cc(C(=O)Nc2nnc(C3CC3)s2)c(C)s1 | 7.15% |
| Cc1noc(C)c1NC(=O)Nc1cccc2c1O[C@H](CN(C)S(=O)(=O)c1c(C)noc1C)[C@@H](C)CN([C@H](C)CO)C2=O | -0.11% |
| COc1cccc(/C=N/Nc2cc(C)nc(-c3ccccc3O)n2)c1O | 107% (active) |
| COc1cc(C=NNC(=O)c2cccnc2)ccc1OC(=O)c1ccccc1F | 8.6% |
| COC(=O)c1ccc(NC(=O)c2cc3c(CO)cnc(C)c3oc2=Nc2cccc(C(N)=O)c2)cc1 | 7.42% |
| COc1cc(C(=O)NC2CCN(C)CC2)ccc1Nc1ncc2c(n1)N(C1CCC(O)CC1)CCC(=O)N2C (centres undefined) | 5.47% |
| CN(CC(=O)NCCc1ccc(S(N)(=O)=O)cc1)CC(=O)Nc1ccc(Cl)cc1 | 3.5% |
| COc1ccccc1N(CC(=O)N1CCCCC1)S(=O)(=O)c1ccccc1 | 13.9% |
| COc1cc(OC)cc(-c2c(C#Cc3ccsc3)c3cc(-c4ccc(SC)cc4)ccc3n2C)c1 | 7.83% |
| COc1cccc(CC2(CO)CCCN(Cc3nc(-c4cccs4)oc3C)C2)c1 (centres undefined) | 45% (active) |
| CC[C@]1(C(=O)OC)[C@H]2C(=O)N(Cc3ccccc3)C(=O)[C@H]2[C@H]2CN=C(SCc3ccccc3)N21 | 9.69% |
| COc1ccc2sc(-c3ccc(S(C)(=O)=O)cc3)c(C#Cc3cncn3C)c2c1 | 6.52% |
| CCn1c(O)c(N=NC2=NC(=O)CS2)c2cc(C)ccc21 | 101% (active) |
| COCCNC(=S)N/N=C/c1c(C)[nH]c2ccccc12 | 9.28% |
| CC(C)OC(=O)c1c(NC(=O)c2ccco2)sc2c1CCCC2 | 12.4% |
| COc1ccc(NC(=O)C2COc3ccccc3O2)cc1 (centres undefined) | 3.74% |
| O=C(CN1C(=O)NC2(CCCCCC2)C1=O)Nc1ccc([N+](=O)[O-])cc1 | 11.2% |
| COc1cccc(N=c2oc3c(C)ncc(CO)c3cc2C(N)=O)c1 | 84.6% (active) |
| COc1cccc(CNS(=O)(=O)c2ccc3c(c2)CC(C)N3C(=O)C2CCC2)c1 (centres undefined) | 53.7% (active) |
| COCCCNC(=S)NC(=O)c1ccc([N+](=O)[O-])cc1 | 89.6% (active) |
| Cc1ccc2c(c1)c1ncnc(N3CCc4ccccc4C3)c1n2C | 74.4% (active) |
| O=C1OCCN1C(=O)[C@H]1[C@H](c2ccccc2)C(c2ccc(F)cc2)=NN1c1ccccc1 | 5.3% |

| SMILES | inhibition |
| --- | --- |
| Cc1cccc(NC(=O)c2sc3nc(N4CCOCC4)c4c(c3c2N)CCCC4)c1 | 4.35% |
| C[C@H](CO)N1C[C@H](C)[C@@H](CN(C)C(=O)Nc2ccc3c(c2)OCO3)Oc2c(cccc2N(C)C)C1=O | -4.67% |
| O=C(Nc1ccc(C(=O)N2CCCCC2)cc1)c1cccc([N+](=O)[O-])c1 | 4.33% |
| CN(Cc1ccc(F)cc1)C(=O)CN1C(=O)c2ccccc2S1(=O)=O | 13.1% |
| CCOc1ccccc1NC(=O)c1cccnc1 | 13% |
| Cc1occc1C(=O)Nc1cccc(S(=O)(=O)N2CCOCC2)c1 | 4.81% |
| CN1CCN(CC(=O)Nc2cccc([N+](=O)[O-])c2)CC1 | 28% |
| CCSc1nsc(NC(=O)Nc2ccccc2OC)n1 | 6.99% |
| CSc1ccccc1OCc1cc(C(=O)N2C[C@H]3CC[C@H]2C3)no1 | 38.3% |
| c1ccc2c(CCN3CCNC[C@H]3Cc3cccc4ccccc34)cccc2c1 | 3.65% |
| CC[C@]12c3[nH]c4ccc(OC)cc4c3CCN1C(=O)C(CC(=O)NCc1ccco1)C[C@@H]2C(=O)N1CCN(C(=O)C2CC2)CC1 (some centres undefined) | 6.49% |
| O=C(c1ccc2c(c1)OCO2)N1CCOCC1 | 14.4% |
| O=C1CCC[C@@H]2CC(N3CCCCC3)C[C@@H]3CCN1[C@H]23 (some centres undefined) | 5.93% |
| CN(Cc1ccccc1)C(=O)COC(=O)/C=C/c1ccc2c(c1)OCO2 | 4.7% |
| CC(C)OCCCNc1ncnc2c1[nH]c1ccc(F)cc12 | 64.8% (active) |
| O=C(Nc1cc(S(=O)(=O)N2CCCCC2)ccc1Cl)C1COc2ccccc2O1 (centres undefined) | 2.12% |
| COCCN(Cc1nc(-c2ccc(C(F)(F)F)cc2)no1)C(C)C | -2.95% |
| Cc1[nH]n(C)c(=O)c1N=Nc1ccc(S(C)(=O)=O)cc1 | 75.9% (active) |
| Cc1cccc(OCC(=O)OCC(=O)Nc2ccc(Cl)cn2)c1 | 4.09% |
| Cc1ccc(NC(=S)N2CCCC(c3ccccc3)=N2)cc1 | 14.4% |
| C[C@]12c3[nH]c4ccc(Cl)cc4c3CCN1C(=O)[C@@H](CC(=O)NCCCn1ccnc1)C[C@@H]2C(=O)N1CCOCC1 | 14.5% |
| CC1O[C@@H](OC2C(O)C(C)O[C@H](OC(=O)[C@]34CCC(C)(C)C[C@H]3C3=CCC5[C@@]6(C)CC(O)C(O[C@@H]7OC(CO)C(O)[C@@H](O)[C@@H]7O)[C@@](C)(C(=O)O)C6CC[C@@]5(C)[C@]3(CO)CC4)C2O[C@H]2OC(C)[C@@H](O[C@@H]3OCC(O[C@@H]4OC(CO)C(O)[C@H](O)C4O)[C@@H](O)[C@@H]3O)[C@H](O)C2O)C(O)C(O)C1O (some centres undefined) | 10.6% |
| Cc1cccc(NC(=O)c2ccc3c(=O)n(CC4CCCO4)c(=S)[nH]c3c2)c1 (centres undefined) | 17.1% |

| SMILES | inhibition |
| --- | --- |
| COc1ccc(NC(=O)N(C)C[C@H]2Oc3ccc(NC(=O)C4CC4)cc3C(=O)N([C@H](C)CO)C[C@@H]2C)cc1 | 9.29% |
| CC[C@]12c3[nH]c4cc(CCC(=O)N(C)C)ccc4c3CCN1C(=O)[C@@H](CC(=O)NCCCN(C)C)C[C@@H]2C(=O)N1CCN(C(=O)c2ccco2)CC1 | -2.47% |
| C[C@H](CO)N1C[C@H](C)[C@@H](CN(C)Cc2ccc(-c3ccccc3)cc2)Oc2ccc(NC(=O)Cn3cnnn3)cc2C1=O | -2.89% |
| Clc1ccccc1SCc1nc2ccccc2[nH]1 | 24.1% |
| CN(C)CCNC(=O)c1[nH]nc2c1CCc1ccccc1-2 | 3.78% |
| O=C(Nc1cc(S(=O)(=O)Nc2ccc(Cl)cc2)ccc1O)c1ccc(F)cc1F | 8.71% |
| CC(C)(C)c1cc[n+](-c2[nH]c(=O)sc2/C=N/N=C(\[O-])c2ccccc2)cc1 | 59.4% (active) |
| CC(C)(C)OC(=O)C[C@@H]1C/C=C\C[C@@H](CC(=O)N[C@H](CO)Cc2ccccc2)C(=O)NCCOC1=O | 5.83% |
| COc1ccc(-c2noc(CCCC(=O)NC3CCCC3)n2)cc1OC | 14.1% |
| CC(NC(=O)c1ccccc1C(=O)O)c1ccc(-n2ccnc2)cc1 (centres undefined) | 14.7% |
| CCOc1ccc(CCNC(=O)C(CC)n2nc(C)n3c(cc4sccc43)c2=O)cc1OCC (centres undefined) | 92.1% (active) |
| CC(C)OC(=O)c1cc(NC(=O)C2C3CCC(O3)C2C(=O)O)cc(C(=O)OC(C)C)c1 (centres undefined) | 8.17% |
| CC(C)Cc1nnc(NC(=O)CCc2ccccc2)s1 | -12.6% |
| COc1cc(OC)c(C(=O)NNC(=O)c2ccccc2-n2cccc2)cc1OC | 10.5% |
| CC(NC(=O)COC(=O)CCC(=O)c1ccc(Cl)cc1)c1ccccc1 (centres undefined) | 10.1% |
| O=C(Cc1ccc(Cl)c(Cl)c1)Nc1ccc(SC(F)F)cc1 | 17.7% |
| CCOc1ccc(N(CC)S(=O)(=O)c2cccc3nsnc23)cc1 | 21.1% |
| COc1cccc(NC(=O)CN(C)C(=O)c2ccccc2CCc2ccccc2)c1 | 67.5% (active) |
| CC(=O)c1c(C)[nH]c(C(=O)COC(=O)c2cccc(S(=O)(=O)N(C)c3ccccc3)c2)c1C | 69.6% (active) |
| Cc1cc(NC(=O)CSc2nnc(-c3ccco3)n2N)no1 | 9.57% |
